Among the test systems are SR leukemia; RPMI-8226 leukemia; OVCAR-8 ovarian; OVCAR-5 ovarian; OVCAR-4 ovarian; SK-OV-3 ovarian; IGROV1 ovarian; OVCAR-3 ovarian; HS 578T breast; NCI/ADR-RES ovarian; T-47D breast; BT-549 breast; MDA-MB-435 melanoma; SW-620 colon; MCF7 breast; HCT-116 colon; HCC-2998 colon; KM12 colon.
Common to all, as to assay: NCI-60 one-dose screen, 48 h (100 = growth as untreated, 0 = no growth, -100 = all killed)
Holding throughout (conditions): 10 µM unless noted

Molecules are shown by their SMILES. The panel holds about 83,000 compounds, 20% with a hit somewhere; the sample as a whole holds those more often.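 Growth was measured after 48 h exposure to one concentration of compound in 96-well plates. Values under 10 count as active.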 Values without a mark were called inactive. Activity calls are given as the source filed them.

On to `CCOC(=O)C(=CCC(C)C)C(=O)OCC`, for which the growth with SR leukemia was 119%; in the assay on RPMI-8226 leukemia, 99%; in the assay with OVCAR-8 ovarian it was 109%; with OVCAR-5 ovarian, 95.8%; with OVCAR-4 ovarian, 95.2%; in the assay with SK-OV-3 ovarian it was 98.5%. In addition, the growth in the assay with IGROV1 ovarian was 104%; in the assay with OVCAR-3 ovarian, 99.5%; with HS 578T breast, 98.6%; in the assay with NCI/ADR-RES ovarian, 93.8%; in the assay on T-47D breast, 88.2%; in the assay on BT-549 breast it was 93.1%. The growth was 99.7% with MDA-MB-435 melanoma; 105% with SW-620 colon; 99.5% in the assay on MCF7 breast; 98.9% with HCT-116 colon; 92.4% in the assay on HCC-2998 colon; 110% in the assay with KM12 colon.
As to `CC[C@H](C)[C@H](NC(=O)[C@H](CCCCN)NC(=O)[C@H](CCCCN)NC(=O)[C@@H](NC(=O)[C@@H](NC(=O)[C@@H](N)Cc1cnc[nH]1)[C@@H](C)CC)[C@@H](C)CC)C(=O)N[C@@H](CCCNC(=N)N)C(=O)N[C@H](C(=O)N[C@@H](Cc1c[nH]c2ccccc12)C(=O)N[C@@H](Cc1ccc(O)cc1)C(=O)N[C@@H](CCCNC(=N)N)C(=O)N[C@@H](CCCCN)C(=O)N[C@@H](C)C(=O)N[C@@H](Cc1c[nH]c2ccccc12)C(=O)N[C@@H](Cc1cnc[nH]1)C(=O)N[C@H](C(=O)N[C@@H](CC(C)C)C(=O)NCC(=O)N[C@@H](CCCCN)C(=O)N[C@H](C(N)=O)C(C)C)C(C)C)[C@@H](C)O`, the growth with SR leukemia is 71.9%; in the assay with RPMI-8226 leukemia it was 56.1%; with OVCAR-8 ovarian it was 33.7%; with OVCAR-5 ovarian, 48.4%; in the assay on OVCAR-4 ovarian it was 77.9%; in the assay with SK-OV-3 ovarian, 35%. For the same molecule, the growth with IGROV1 ovarian was 39.2%; in the assay with OVCAR-3 ovarian, 44.9%; in the assay on HS 578T breast, 11.6%; with NCI/ADR-RES ovarian, 34.8%; in the assay on T-47D breast, -56.4% (active); in the assay on BT-549 breast, 41.9%. The growth in the assay with MDA-MB-435 melanoma is 23.6%; in the assay with SW-620 colon it was 44.2%; in the assay with MCF7 breast it was -67.9% (active); in the assay on HCT-116 colon, 45.1%; in the assay on HCC-2998 colon it was 25.7%; in the assay on KM12 colon it was -11.7% (active).
For `N#Cc1c(N)nnn1Cc1cc(=O)oc2ccc(O)cc12`, the growth is 95.3% in the assay with SR leukemia; 94.1% in the assay on RPMI-8226 leukemia; 100% in the assay with OVCAR-8 ovarian; 106% with OVCAR-5 ovarian; 110% in the assay on OVCAR-4 ovarian; 112% in the assay on SK-OV-3 ovarian. Also, the growth was 112% with IGROV1 ovarian; 113% with OVCAR-3 ovarian; 99% in the assay on HS 578T breast; 111% in the assay on NCI/ADR-RES ovarian; 98% in the assay with T-47D breast; 111% in the assay with BT-549 breast. For the same molecule, the growth is 105% with MDA-MB-435 melanoma; 104% in the assay on SW-620 colon; 96.8% with MCF7 breast; 89.3% in the assay on HCT-116 colon; 110% in the assay with HCC-2998 colon; 107% with KM12 colon.
Regarding `Cn1cc(-c2csc(-c3c[nH]c4ccc(F)cc34)n2)c2cnccc21`, the growth was -36% (active) in the assay with SR leukemia; -35.5% (active) with RPMI-8226 leukemia; -1.04% (active) in the assay on OVCAR-8 ovarian; -12.5% (active) in the assay on OVCAR-5 ovarian; 10.9% in the assay on OVCAR-4 ovarian; 103% in the assay with SK-OV-3 ovarian. Further, the growth with IGROV1 ovarian is -37.1% (active); in the assay with OVCAR-3 ovarian, -73.2% (active); with HS 578T breast, -38.1% (active); in the assay on NCI/ADR-RES ovarian, 11.5%; in the assay with T-47D breast, -65% (active); in the assay with BT-549 breast it was 76.6%. The growth in the assay on MDA-MB-435 melanoma was -90.5% (active); in the assay on SW-620 colon, -86.7% (active); in the assay with MCF7 breast, -25.1% (active); with HCT-116 colon, -89.9% (active); with HCC-2998 colon it was -54.9% (active); in the assay on KM12 colon, -11.8% (active).
For `CCCNNC(=O)/C=C/c1ccc(CNCCc2c(C)[nH]c3ccccc23)cc1`, the growth was 20.1% [2.5 µM] with SR leukemia; 16.3% [2.5 µM] with RPMI-8226 leukemia; 10.8% [2.5 µM] in the assay on OVCAR-8 ovarian; 1.96% [2.5 µM] (active) in the assay with OVCAR-5 ovarian; 41.6% [2.5 µM] with OVCAR-4 ovarian; 0.0389% [2.5 µM] (active) in the assay on SK-OV-3 ovarian. For the same molecule, the growth is 9.05% [2.5 µM] (active) in the assay on IGROV1 ovarian; 19.8% [2.5 µM] with OVCAR-3 ovarian; 35.3% [2.5 µM] in the assay with HS 578T breast; 50% [2.5 µM] in the assay on NCI/ADR-RES ovarian; -7.33% [2.5 µM] (active) with T-47D breast; 62.2% [2.5 µM] with BT-549 breast. Besides, the growth with MDA-MB-435 melanoma was 14% [2.5 µM]; in the assay on SW-620 colon, 10.7% [2.5 µM]; in the assay with MCF7 breast, 24.2% [2.5 µM]; in the assay with HCT-116 colon, 0.525% [2.5 µM] (active); in the assay with HCC-2998 colon, 13.3% [2.5 µM]; in the assay with KM12 colon, 28.8% [2.5 µM].
In the case of `Cc1cccc(-c2nnc(SCC(=O)Nc3ncc(Cc4ccccc4)s3)n2N2C(=O)CSC2=S)c1`, the growth in the assay on SR leukemia was 44.8%; with RPMI-8226 leukemia, 77.2%; in the assay on OVCAR-8 ovarian, 24.7%; in the assay on OVCAR-5 ovarian it was 72.7%; in the assay on OVCAR-4 ovarian, -14.9% (active); in the assay on SK-OV-3 ovarian it was 87.2%. Besides, the growth with IGROV1 ovarian was 50.5%; in the assay with OVCAR-3 ovarian, 50.8%; in the assay on HS 578T breast it was 1.22% (active); with NCI/ADR-RES ovarian it was 80.2%; with T-47D breast, 43.8%; in the assay on BT-549 breast it was 78.5%. Moreover, the growth in the assay with MDA-MB-435 melanoma is 48.5%; in the assay with SW-620 colon, 49.6%; with MCF7 breast it was 56.2%; in the assay on HCT-116 colon it was 25%; in the assay with HCC-2998 colon, 70.9%; in the assay on KM12 colon, 71.7%.
`COc1ccc(N2CCN(S(=O)(=O)c3oc(-c4ccccc4)nc3C#N)CC2)cc1`: the growth is 6.1% (active) in the assay on SR leukemia; 41.4% in the assay with RPMI-8226 leukemia; 60.2% in the assay with OVCAR-8 ovarian; 95.2% in the assay with OVCAR-5 ovarian; 86.7% in the assay on OVCAR-4 ovarian; 113% in the assay on SK-OV-3 ovarian. Moreover, the growth in the assay with IGROV1 ovarian was 54.6%; in the assay on OVCAR-3 ovarian it was 73.3%; in the assay with HS 578T breast it was 104%; in the assay on NCI/ADR-RES ovarian, 91%; with T-47D breast, 73.1%; with BT-549 breast it was 77.5%. The growth was 65.2% in the assay with MDA-MB-435 melanoma; 7.02% (active) in the assay on SW-620 colon; 31.2% in the assay with MCF7 breast; 15.4% with HCT-116 colon; 100% in the assay with HCC-2998 colon; 104% in the assay on KM12 colon.
Turning to `COc1ccc(-c2csc(NC(=O)CN3CCN(CCO)CC3)n2)cc1NS(=O)(=O)c1cccc2c(N(C)C)cccc12`, the growth was -6.12% (active) in the assay with SR leukemia; 36% with RPMI-8226 leukemia; 84.1% in the assay on OVCAR-8 ovarian; 97% in the assay with OVCAR-5 ovarian; 68.2% with OVCAR-4 ovarian; 90.7% with SK-OV-3 ovarian. Besides, the growth with IGROV1 ovarian was 77.3%; in the assay with OVCAR-3 ovarian, 79.5%; in the assay with HS 578T breast, 65.7%; in the assay with NCI/ADR-RES ovarian, 93.3%; with T-47D breast it was 72%; in the assay on BT-549 breast it was 82.1%. The growth in the assay with MDA-MB-435 melanoma was 57.3%; in the assay on SW-620 colon, 84.1%; with MCF7 breast, 59.6%; with HCT-116 colon it was 73.5%; in the assay with HCC-2998 colon, 73.2%; with KM12 colon, 77.2%.

The values above are taken from PubChem BioAssay (NCI).
